Measurements taken from PubChem BioAssay (NCI).
Compounds without any hit were thinned out: in the full panel of roughly 79,000, 15% have a hit. Unmarked numbers belong to inactive results. The source made the active and inactive calls. No stated cut-off is given here; in the data, active means growth inhibition above about 70%; inactive means the rest.

Experiment: NCI Yeast Anticancer Drug Screen. Data for the rad14 strain (AID 159);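 further: 0% = growth of vehicle-treated control cultures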
Conditions: S. cerevisiae rad14 strain growth inhibition; at 3.7 µM; stronger effect = higher value
In short: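 Yeast cells carrying a defined DNA-repair defect were exposed to compounds, and growth inhibition was calculated relative to vehicle-treated control cultures.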

| Compound | growth inhibition |
| --- | --- |
| CCN(CC)CC[n+]1ccc2c(C)c3[nH]c4ccc(O)cc4c3c(C)c2c1 | -5% |
| O=[n+]1c2ccc(Cl)cc2n([O-])c2ccc(Cl)cc21 | 2% |
| CCOP(=O)(OCC)C(Cc1ccccc1)N=C(c1ccccc1)c1ccccc1 (stereo not drawn) | -6% |
| CC[C@@]1(O)C(=O)OCc2c1cc1n(c2=O)Cc2cc3c(N)cccc3nc2-1 | -29% |
| COC1C=COC2(C)Oc3c(C)c(O)c4c(c3C2=O)/C(=N/C2CCC(O)OC2C)C=C(NC(=O)/C(C)=C\C(=O)C2CC2C(O)C(C)C(O)C(C)C(OC(C)=O)C1C)C4=O (stereo not drawn) | -4% |
| COc1cc2c(c(OC)c1OC)-c1c(cc3c(c1OC)OCO3)CC(C)C(C)(O)C2OC(=O)c1ccccc1 (stereo not drawn) | 1% |
| O=c1ssc2ncccc12 | 14% |
| O=C1C2C(C(=O)N1c1ccc(OCc3ccccc3)cc1)C1c3ccccc3C2C2CCCCN21 (stereo not drawn) | 3% |
| COc1ccc(-c2cn(-c3ccc(I)cc3)c3ncnc(N)c23)cc1 | -8% |
| CCOC(=O)C(NC(=O)c1ccccc1)(N1CCN(c2cc3c(cc2F)c(=O)c(C(=O)O)cn3C2CC2)CC1)C(F)(F)F (stereo not drawn) | 2% |
| C/C(=N\O)C1CC2C=C(C#N)C1N(Cc1ccccc1)C2 (stereo not drawn) | -1% |
| CC/C(=C(\c1ccccc1)c1ccc(OCCN(C)C)cc1)c1ccccc1 | -9% |
| COc1ccccc1N=NC(C(=O)c1ccccc1)C(=O)c1ccccc1 | -29% |
| CC(O)C(O)C(O)C(/C=N\Nc1ccccc1)=N/Nc1ccccc1 (stereo not drawn) | -1% |
| COc1ccc(/C=C2\SC(=S)N(/C=C/c3nc4ccccc4[nH]c3=O)C2=O)cc1OC | 4% |
| N#CN=Nc1cc(Cl)c(N=NC#N)cc1Cl | 4% |
| Cc1ccc(S(=O)(=O)Oc2cc(Cl)c(Cl)cc2Cl)cc1 | 4% |
| c1ccc2c(c1)Oc1cccc3cccc-2c13 | 6% |
| O=C(c1ccc(Cl)cc1Cl)C(Cl)Cl | -25% |
| CC(C)C1=CCC2C(=C1)CCC1C(C)(C(=O)O)CCCC21C (stereo not drawn) (tested in a mixture with another compound) | 22% |

| Compound | growth inhibition |
| --- | --- |
| COc1cc(/C=C2\CCc3ccccc3C2=O)cc(OC)c1OC | -25% |
| CC(=O)[O][Bi]([c]1ccccc1)[c]1ccccc1 | 35% |
| S=C(N/N=C/c1ccccn1)Nc1ccc(Cl)cc1 | 0% |
| COc1cc(CC2CC(c3ccc4c(c3)OCO4)OC2=O)cc(OC)c1OC (stereo not drawn) | -3% |
| CNC1C(OC2C(OC3C(O)C(O)C(N=C(N)N)C(O)C3N=C(N)N)OC(C)C2(O)CO)OC(CO)C(O)C1O (stereo not drawn) | 4% |
| NNC(=O)CCc1ccc2ccc3ccccc3c2c1 | -2% |
| Oc1ccc2ccccc2c1C(c1ccc(Cl)cc1)c1c(O)ccc2ccccc12 | -54% |
| CCCCN(CCCC)CCSc1ccc(Cl)cc1 | -5% |
| CCC(C)COC(=O)c1ccc(N=Cc2ccc(C=Nc3ccc(C(=O)OCC(C)CC)cc3)cc2)cc1 (stereo not drawn) | 1% |
| CC1(C)C(=O)OC(n2cc(F)c(=O)[nH]c2=O)C1=O (stereo not drawn) | -37% |
| O=[N+]([O-])CC(SCc1ccccc1)c1ccc2c(c1)OCO2 (stereo not drawn) | 36% |
| COc1cc2c(cc1[N+](=O)[O-])C(=O)C(Br)(Br)CCC2 | 44% |
| OCC1OC(OCC(O)C(O)C(O)C(/C=N/Nc2ccccc2)=N/Nc2ccccc2)C(O)C(O)C1O (stereo not drawn) | 1% |
| COc1ccc(N=C2C(=O)Nc3ccc(Br)cc32)cc1 | -25% |
| Cn1c(=O)c2ccccc2c2ccccc21 | 2% |
| CC[n+]1ccc2c(C)c3[nH]c4ccc(O)cc4c3c(C)c2c1 | -10% |
| CC(=O)ON1C(=O)c2cccc3cccc(c23)C1=O | 95% (active) |
| COc1ccc2ccc3ccccc3c2c1C=O | 5% |
| OC1CCCc2c1cc1ccc3cccc4ccc2c1c34 (stereo not drawn) | 13% |

Same assay, conditions: S. cerevisiae rad14 strain growth inhibition; at 11.0 µM; stronger effect = higher value

| Compound | growth inhibition |
| --- | --- |
| CCN(CC)CC[n+]1ccc2c(C)c3[nH]c4ccc(O)cc4c3c(C)c2c1 | 3% |
| O=[n+]1c2ccc(Cl)cc2n([O-])c2ccc(Cl)cc21 | 4% |
| CCOP(=O)(OCC)C(Cc1ccccc1)N=C(c1ccccc1)c1ccccc1 (stereo not drawn) | -8% |
| CC[C@@]1(O)C(=O)OCc2c1cc1n(c2=O)Cc2cc3c(N)cccc3nc2-1 | -25% |
| COC1C=COC2(C)Oc3c(C)c(O)c4c(c3C2=O)/C(=N/C2CCC(O)OC2C)C=C(NC(=O)/C(C)=C\C(=O)C2CC2C(O)C(C)C(O)C(C)C(OC(C)=O)C1C)C4=O (stereo not drawn) | -3% |
| COc1cc2c(c(OC)c1OC)-c1c(cc3c(c1OC)OCO3)CC(C)C(C)(O)C2OC(=O)c1ccccc1 (stereo not drawn) | -5% |
| O=c1ssc2ncccc12 | 49% |
| O=C1C2C(C(=O)N1c1ccc(OCc3ccccc3)cc1)C1c3ccccc3C2C2CCCCN21 (stereo not drawn) | 4% |
| COc1ccc(-c2cn(-c3ccc(I)cc3)c3ncnc(N)c23)cc1 | -12% |
| CCOC(=O)C(NC(=O)c1ccccc1)(N1CCN(c2cc3c(cc2F)c(=O)c(C(=O)O)cn3C2CC2)CC1)C(F)(F)F (stereo not drawn) | 4% |
| C/C(=N\O)C1CC2C=C(C#N)C1N(Cc1ccccc1)C2 (stereo not drawn) | 2% |
| CC/C(=C(\c1ccccc1)c1ccc(OCCN(C)C)cc1)c1ccccc1 | 89% (active) |
| COc1ccccc1N=NC(C(=O)c1ccccc1)C(=O)c1ccccc1 | -14% |
| CC(O)C(O)C(O)C(/C=N\Nc1ccccc1)=N/Nc1ccccc1 (stereo not drawn) | 4% |
| COc1ccc(/C=C2\SC(=S)N(/C=C/c3nc4ccccc4[nH]c3=O)C2=O)cc1OC | 26% |
| N#CN=Nc1cc(Cl)c(N=NC#N)cc1Cl | 11% |
| Cc1ccc(S(=O)(=O)Oc2cc(Cl)c(Cl)cc2Cl)cc1 | 2% |
| c1ccc2c(c1)Oc1cccc3cccc-2c13 | 21% |
| O=C(c1ccc(Cl)cc1Cl)C(Cl)Cl | -15% |
| CC(C)C1=CCC2C(=C1)CCC1C(C)(C(=O)O)CCCC21C (stereo not drawn) (tested in a mixture with another compound) | 19% |

| Compound | growth inhibition |
| --- | --- |
| COc1cc(/C=C2\CCc3ccccc3C2=O)cc(OC)c1OC | -44% |
| CC(=O)[O][Bi]([c]1ccccc1)[c]1ccccc1 | 64% |
| S=C(N/N=C/c1ccccn1)Nc1ccc(Cl)cc1 | 0% |
| COc1cc(CC2CC(c3ccc4c(c3)OCO4)OC2=O)cc(OC)c1OC (stereo not drawn) | -1% |
| CNC1C(OC2C(OC3C(O)C(O)C(N=C(N)N)C(O)C3N=C(N)N)OC(C)C2(O)CO)OC(CO)C(O)C1O (stereo not drawn) | -2% |
| NNC(=O)CCc1ccc2ccc3ccccc3c2c1 | -3% |
| Oc1ccc2ccccc2c1C(c1ccc(Cl)cc1)c1c(O)ccc2ccccc12 | -60% |
| CCCCN(CCCC)CCSc1ccc(Cl)cc1 | 0% |
| CCC(C)COC(=O)c1ccc(N=Cc2ccc(C=Nc3ccc(C(=O)OCC(C)CC)cc3)cc2)cc1 (stereo not drawn) | 4% |
| CC1(C)C(=O)OC(n2cc(F)c(=O)[nH]c2=O)C1=O (stereo not drawn) | -18% |
| O=[N+]([O-])CC(SCc1ccccc1)c1ccc2c(c1)OCO2 (stereo not drawn) | 71% (active) |
| COc1cc2c(cc1[N+](=O)[O-])C(=O)C(Br)(Br)CCC2 | 99% (active) |
| OCC1OC(OCC(O)C(O)C(O)C(/C=N/Nc2ccccc2)=N/Nc2ccccc2)C(O)C(O)C1O (stereo not drawn) | 4% |
| COc1ccc(N=C2C(=O)Nc3ccc(Br)cc32)cc1 | -26% |
| Cn1c(=O)c2ccccc2c2ccccc21 | 15% |
| CC[n+]1ccc2c(C)c3[nH]c4ccc(O)cc4c3c(C)c2c1 | -23% |
| CC(=O)ON1C(=O)c2cccc3cccc(c23)C1=O | 98% (active) |
| COc1ccc2ccc3ccccc3c2c1C=O | 5% |
| OC1CCCc2c1cc1ccc3cccc4ccc2c1c34 (stereo not drawn) | 99% (active) |
